In all, about 5,500 compounds went through this assay and about 2,000 (36%) were called active. Not shown: some 18% with an inconclusive outcome. No stated cut-off is given here; in the data, active means normalized growth mostly below about 0.91 (no sharp cut-off); inconclusive means no clear call, values can overlap the other calls; inactive means mostly above about 0.92. The list shows a part of the results.
Experiment: chemical genetic growth profiling, strain panel (AID 1159580);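 further: tested at 20 µM; growth read once vehicle control cultures reached saturation at 30 °C; 1 = growth at the plate median or of vehicle wells; lower values mean less growth of the strain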
Details: growth OD

Measured: normalized growth

COc1ccc(CNc2ccccc2-c2nc3ccccc3[nH]2)cc1
inactive: S. cerevisiae deletion strains, locus YAL013W, strain DEP1, hits give low values 0.967 | S. cerevisiae deletion strains, locus YBR229C, strain ROT2, hits give low values 0.944 | S. cerevisiae deletion strains, locus YCL061C, strain MRC1, hits give low values 0.941 | S. cerevisiae deletion strains, locus YDL101C, strain DUN1, hits give low values 0.937 | S. cerevisiae deletion strains, locus YDR150W, strain NUM1, hits give low values 0.934 | S. cerevisiae deletion strains, locus YGR078C, strain PAC10, hits give low values 0.952 | S. cerevisiae deletion strains, locus YGR229C, strain SMI1, hits give low values 0.95 | S. cerevisiae deletion strains, locus YHR087W, strain rtc3, hits give low values 0.92 | S. cerevisiae deletion strains, locus YJL187C, strain SWE1, hits give low values 0.978 | S. cerevisiae deletion strains, locus YJR043C, strain POL32, hits give low values 0.957 | S. cerevisiae deletion strains, locus YJR075W, strain HOC1, hits give low values 0.937 | S. cerevisiae deletion strains, locus YLR058C, strain SHM2 (second series), hits give low values 0.956 | S. cerevisiae deletion strains, locus YML094W, strain GIM5, hits give low values 0.882 | S. cerevisiae deletion strains, locus YMR219W, strain ESC1, hits give low values 0.983 | S. cerevisiae deletion strains, locus YMR263W, strain SAP30, hits give low values 0.948 | S. cerevisiae deletion strains, locus YNL128W, strain TEP1, hits give low values 0.917 | S. cerevisiae deletion strains, locus YNL153C, strain GIM3, hits give low values 0.959 | S. cerevisiae deletion strains, locus YNL322C, strain KRE1, hits give low values 0.978 | S. cerevisiae deletion strains, locus YPL055C, strain LGE1, hits give low values 0.797
active: S. cerevisiae deletion strains, locus YDL134C, strain PPH21, hits give low values 0.87 | S. cerevisiae deletion strains, locus YEL061C, strain CIN8, hits give low values 0.861 | S. cerevisiae deletion strains, locus YHR030C, strain SLT2, hits give low values 0.431 | S. cerevisiae deletion strains, locus YKL190W, strain CNB1, hits give low values 0.881 | S. cerevisiae deletion strains, locus YLR039C, strain RIC1, hits give low values 0.529 | S. cerevisiae deletion strains, locus YLR085C, strain ARP6, hits give low values 0.514 | S. cerevisiae deletion strains, locus YLR262C, strain YPT6, hits give low values 0.648 | S. cerevisiae deletion strains, locus YMR307W, strain GAS1, hits give low values 0.52 | S. cerevisiae deletion strains, locus YNL298W, strain CLA4 (second series), hits give low values 0.789 | S. cerevisiae deletion strains, locus YNR030W, strain Alg12, hits give low values 0.867 | S. cerevisiae deletion strains, locus YOL006C, strain TOP1, hits give low values 0.57 | S. cerevisiae deletion strains, locus YPL241C, strain CIN2, hits give low values 0.818 | S. cerevisiae deletion strains, locus YPR135W, strain CTF4, hits give low values 0.498 | S. cerevisiae strains, strain wild type, hits give low values 0.881

Reference: PubChem BioAssay AID1159580 (chemical genetic matrix, 2015)
